Records with an inconclusive call do not appear. Activity calls are given as the source filed them. How the source made its calls: active means hit-call score of the fitted dose curve at least 0.9, where 1 is the maximum; inconclusive means response in the unintended direction; inactive means score below 0.9.
Experiments:
[1] = TOX21_p53_BLA_p2_viability: Viability Assessment in the Tox21 HCT-116 p53 Agonism Beta-lactamase Assay, Phase 2 (AID 2283591);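 further: compound exposure lasted 16 h at 37 °C; actives lower the ATP signal meaning cytotoxicity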
Method in brief: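 HCT116 p53-bla cells, 4000/well, dosed after 5 h plating (217-fold dilution of DMSO stocks) and incubated 16 h at 37C. Viability taken as cellular ATP by CellTiter-Glo luminescence after 30 min RT; signal loss marks cytotoxicity.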

[2] = target: Cellular tumor antigen p53 (Homo sapiens) (UniProt P04637); assay: TOX21_p53_BLA_p2_ratio: Tox21 HCT-116 p53 Agonism Beta-lactamase Assay, Ratio, Phase 2 (AID 2283592)
Method in brief: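 Gain-of-signal p53 agonism was scored from the beta-lactamase FRET ratio (460/530 nm, 405 nm excitation) in HCT116 cells treated 16 h at 37C, 5% CO2, with DMSO serving as negative control and baseline.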

[3] = target: Cellular tumor antigen p53 (Homo sapiens) (UniProt P04637); assay: TOX21_p53_BLA_p3_ratio: Tox21 HCT-116 p53 Agonism Beta-lactamase Assay, Ratio, Phase 3 (AID 2283596)
Method in brief: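 HCT116 p53-bla cells (4000/well) given compound in DMSO (217-fold dilution) after 5 h, incubated 16 h at 37C. CCF4-AM substrate 2 h at room temperature; 460/530 nm emission ratio, gain fitted against DMSO.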

[4] = TOX21_p53_BLA_p5_viability: Viability Assessment in the Tox21 HCT-116 p53 Agonism Beta-lactamase Assay, Phase 5 (AID 2283600)
Method in brief: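 After the 460/530 nm beta-lactamase measurement, the wells received an ATP-detection luciferase reagent; signal was read 30 min later at RT. Compound treatment lasted 16 h on cells pre-incubated 5 h post-seeding.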

[5] = target: Cellular tumor antigen p53 (Homo sapiens) (UniProt P04637); assay: TOX21_p53_BLA_p4_ratio: Tox21 HCT-116 p53 Agonism Beta-lactamase Assay, Ratio, Phase 4 (AID 2283601)
Method in brief: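 HCT-116 p53 beta-lactamase reporter cells (4000/well) preincubated 5 h, then compound (217-fold dilution of DMSO stock) for 16 h at 37C. CCF4-AM substrate added 2 h at room temperature; 460/530 nm emission ratio fitted upward versus DMSO.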

[6] = TOX21_p53_BLA_p4_viability: Viability Assessment in the Tox21 HCT-116 p53 Agonism Beta-lactamase Assay, Phase 4 (AID 2283597);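 further: hits lower the luminescence signal meaning cytotoxicity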
Method in brief: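 Following a 16 h exposure at 37C, the treated HCT116 wells were first read for the FRET ratio. They were then lysed with CellTiter-Glo, and ATP luminescence was recorded after 30 min at room temperature.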

[7] = target: Cellular tumor antigen p53 (Homo sapiens) (UniProt P04637); assay: TOX21_p53_BLA_p5_ratio: Tox21 HCT-116 p53 Agonism Beta-lactamase Assay, Ratio, Phase 5 (AID 2283599)
Method in brief: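 HCT-116 p53-bla cells (4000/well) plated 5 h, dosed with compound (217-fold DMSO dilution) for 16 h at 37 C; CCF4-AM substrate 2 h at room temperature. Activity is the 460/530 nm emission ratio (405 nm excitation), fitted in gain-of-signal direction versus DMSO.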

Chain of Cellular tumor antigen p53 (Homo sapiens) (P04637 whole entry, looked up): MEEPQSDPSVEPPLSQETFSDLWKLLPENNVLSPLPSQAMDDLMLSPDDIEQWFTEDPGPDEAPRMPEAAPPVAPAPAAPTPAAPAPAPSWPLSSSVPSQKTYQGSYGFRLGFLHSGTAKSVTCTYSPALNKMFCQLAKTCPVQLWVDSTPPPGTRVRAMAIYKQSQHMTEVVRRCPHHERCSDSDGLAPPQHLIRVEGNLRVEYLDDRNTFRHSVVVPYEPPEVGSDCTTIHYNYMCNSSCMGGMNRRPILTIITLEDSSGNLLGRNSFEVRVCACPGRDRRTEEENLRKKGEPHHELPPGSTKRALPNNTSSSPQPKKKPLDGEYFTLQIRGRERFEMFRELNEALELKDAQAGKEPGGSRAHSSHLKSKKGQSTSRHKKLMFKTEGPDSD

Row | Structure (SMILES) | outcome [1] | outcome [2] | outcome [3] | outcome [4] | outcome [5] | outcome [6] | outcome [7] | AC50 [3]
1 | Clc1ccc2c(c1)C(c1ccccc1)=NCc1nncn1-2 | inactive | inactive | inactive | inactive | inactive | – | – | –
2 | NC1=NC(=O)C(c2ccccc2)O1 (stereo not drawn) | inactive | inactive | inactive | inactive | inactive | – | – | –
3 | [2H]C([2H])([2H])[C@H](N)Cc1ccccc1 | inactive | inactive | inactive | inactive | – | – | – | –
4 | COP(=O)(OC)OC(=CCl)c1cc(Cl)c(Cl)cc1Cl | inactive | inactive | inactive | – | inactive | inactive | inactive | –
5 | C[C@]12C=CC(=O)C=C1CC[C@@H]1[C@@H]2CC[C@]2(C)OC(=O)CC[C@@H]12 | inactive | inactive | inactive | inactive | inactive | – | inactive | –
6 | Clc1ccc(-c2ccc(Cl)c(Cl)c2Cl)c(Cl)c1Cl | inactive | inactive | inactive | – | inactive | inactive | inactive | –
7 | Oc1ccc(Cl)c(Cl)c1 | inactive | inactive | inactive | inactive | inactive | inactive | – | –
8 | ClC=C(Cl)Cl | inactive | inactive | inactive | – | inactive | inactive | inactive | –
9 | CCOP(=S)(OCC)Oc1ncn(-c2ccccc2)n1 | inactive | inactive | inactive | inactive | inactive | inactive | – | –
10 | CCC/C=C/C=C/C(=O)O[C@H]1/C(=C/C(=O)OC)C[C@H]2C[C@H]([C@@H](C)O)OC(=O)C[C@H](O)C[C@@H]3C[C@H](OC(C)=O)C(C)(C)[C@](O)(C[C@@H]4C/C(=C/C(=O)OC)C[C@H](/C=C/C(C)(C)[C@]1(O)O2)O4)O3 | inactive | inactive | inactive | – | inactive | inactive | inactive | –
11 | O=C1CCCCC1CN1CCCCC1 (stereo not drawn) | inactive | inactive | inactive | – | inactive | inactive | – | –
12 | CCC1(c2ccccc2)C(=O)NC(=O)N(C)C1=O (stereo not drawn) | inactive | inactive | inactive | inactive | – | – | – | –
13 | ClCc1ccc(Cl)cc1Cl | inactive | inactive | inactive | inactive | – | – | inactive | –
14 | CC(Cc1ccccc1)NCCn1cnc2c1c(=O)n(C)c(=O)n2C (stereo not drawn) | inactive | inactive | inactive | inactive | inactive | – | inactive | –
15 | c1ccc(OCC2CO2)cc1 (stereo not drawn) | inactive | inactive | inactive | inactive | inactive | inactive | – | –
16 | CNC(=O)Oc1cc(C)c(N(C)C)c(C)c1 | inactive | inactive | inactive | – | inactive | – | inactive | –
17 | C[C@H]1[C@@H]2Cc3ccc(O)cc3[C@@]1(C)CCN2C | inactive | inactive | inactive | inactive | inactive | – | inactive | –

Row | Structure (SMILES) | outcome [1] | outcome [2] | outcome [3] | outcome [4] | outcome [5] | outcome [6] | outcome [7] | AC50 [3]
18 | N#CC1(N=NC2(C#N)CCCCC2)CCCCC1 | inactive | inactive | inactive | – | inactive | – | inactive | –
19 | CN(C)c1ccc(N(C)C)cc1 | inactive | inactive | inactive | – | inactive | inactive | inactive | –
20 | CC(=O)C1CCOC1=O (stereo not drawn) | inactive | inactive | inactive | inactive | inactive | – | inactive | –
21 | CC(C)(O)[C@@H]1[C@H]2OC(=O)[C@@H]1[C@]1(O)C[C@H]3O[C@]34C(=O)O[C@H]2[C@]14C (tested in a mixture with another compound) | inactive | inactive | inactive | – | inactive | inactive | inactive | –
22 | O=c1oc2ccccc2c(O)c1C1CCCc2ccccc21 (stereo not drawn) | inactive | inactive | inactive | inactive | – | – | inactive | –
23 | OP(O)c1ccccc1 | inactive | inactive | inactive | inactive | inactive | – | inactive | –
24 | C=CC(C)(CCC=C(C)C)OC(=O)c1ccccc1N (stereo not drawn) | inactive | inactive | inactive | inactive | inactive | – | inactive | –
25 | CNP(=O)(OC)Oc1ccc(C(C)(C)C)cc1Cl (stereo not drawn) | inactive | inactive | inactive | inactive | inactive | – | inactive | –
26 | COCCC#N | inactive | inactive | inactive | inactive | inactive | – | – | –
27 | C[C@]12N[C@H](Cc3ccccc31)c1ccccc12 | inactive | inactive | inactive | inactive | inactive | – | – | –
28 | Nc1c(Br)cc([N+](=O)[O-])cc1[N+](=O)[O-] | inactive | inactive | inactive | inactive | – | inactive | – | –
29 | CCN(CC)c1c([N+](=O)[O-])cc(C(F)(F)F)c(N)c1[N+](=O)[O-] | inactive | inactive | inactive | inactive | inactive | inactive | – | –
30 | CCN(C)N=O | inactive | inactive | inactive | – | inactive | inactive | inactive | –
31 | COC(=O)C(Br)CBr (stereo not drawn) | inactive | inactive | – | – | inactive | – | inactive | 48 µM (active)
32 | CC[C@@H](CO)NC(=O)[C@@H]1C=C2c3cccc4[nH]cc(c34)C[C@H]2N(C)C1 | inactive | inactive | inactive | inactive | inactive | inactive | – | –
33 | NCCOS(=O)(=O)O | inactive | inactive | inactive | inactive | inactive | – | inactive | –
